The text below walks through data of ChEMBL document CHEMBL3988442, “University of Dundee, Small-Polar-MMV Screening Library” (2021).

The structures appear in SMILES notation. For some of these results: Results with a measured potency or affinity are listed apart.

Holding throughout (parameters): scale not given: direction of the effect not stated beside the values
The target in experiment [1] is Protein translocase subunit SecA (Escherichia coli (strain K12)) (UniProt P10408). Put plainly: Assay to Identify E. coli SecA ATPase Inhibitors. Type of experiment: functional. Particulars: 30 µM.
Experiment [2] concerns the target T1, Ubiquitin-activating enzyme e1, putative (Leishmania donovani (strain BPK282A1)) (UniProt E9BSI1).
T1 sequence (whole entry): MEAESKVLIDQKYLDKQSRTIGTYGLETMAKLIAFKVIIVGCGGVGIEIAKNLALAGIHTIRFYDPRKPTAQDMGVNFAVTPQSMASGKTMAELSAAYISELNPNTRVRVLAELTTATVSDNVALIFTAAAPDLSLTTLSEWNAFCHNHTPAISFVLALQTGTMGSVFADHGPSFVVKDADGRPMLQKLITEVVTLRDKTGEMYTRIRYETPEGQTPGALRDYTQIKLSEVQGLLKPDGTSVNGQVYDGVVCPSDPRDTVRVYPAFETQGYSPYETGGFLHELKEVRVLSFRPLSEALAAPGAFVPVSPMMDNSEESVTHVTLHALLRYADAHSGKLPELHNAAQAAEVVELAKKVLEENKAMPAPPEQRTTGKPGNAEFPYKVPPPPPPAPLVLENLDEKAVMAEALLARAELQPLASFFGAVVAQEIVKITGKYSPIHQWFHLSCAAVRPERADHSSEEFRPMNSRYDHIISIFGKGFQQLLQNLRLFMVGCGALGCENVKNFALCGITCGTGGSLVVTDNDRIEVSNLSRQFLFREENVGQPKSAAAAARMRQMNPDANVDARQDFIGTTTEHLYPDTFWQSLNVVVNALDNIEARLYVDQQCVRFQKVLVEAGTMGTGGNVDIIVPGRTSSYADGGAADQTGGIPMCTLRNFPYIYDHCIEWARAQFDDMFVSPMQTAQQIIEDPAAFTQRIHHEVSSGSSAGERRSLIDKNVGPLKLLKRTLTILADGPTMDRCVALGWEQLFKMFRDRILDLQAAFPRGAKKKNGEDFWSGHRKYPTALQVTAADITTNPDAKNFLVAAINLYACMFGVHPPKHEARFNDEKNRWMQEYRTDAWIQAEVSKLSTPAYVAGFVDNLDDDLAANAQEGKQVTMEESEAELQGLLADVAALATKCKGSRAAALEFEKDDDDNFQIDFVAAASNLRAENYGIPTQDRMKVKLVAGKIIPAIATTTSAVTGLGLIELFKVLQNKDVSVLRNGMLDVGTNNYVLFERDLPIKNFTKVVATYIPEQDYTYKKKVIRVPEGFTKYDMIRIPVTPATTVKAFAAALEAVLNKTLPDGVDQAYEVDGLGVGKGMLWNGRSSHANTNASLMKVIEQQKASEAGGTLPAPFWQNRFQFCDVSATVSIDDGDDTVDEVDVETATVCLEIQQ
Put plainly: Leishmania donovani Ubiquitin Activating Enzyme (LdE1). Format: functional. The note with it: 30 µM.

The target of experiment [3] is AMP-activated protein kinase, AMPK (Homo sapiens) (UniProt P54646+O43741+P54619+Q9UGJ0+Q9Y478+Q13131+Q9UGI9). In words: AMP-dependent Kinase enzyme assay. An in vitro enzyme assay that detects ADP turnover that is directly proportional to AMPK activity. This uses naive AMPK that is activated during the assay with MK-8722. Format: functional. The note with it: 30 µM.

The target in experiment [4] is Sialic acid-binding Ig-like lectin 9 (Homo sapiens) (UniProt Q9Y336). In words: Hs-Siglec9 ALPHAscreen SOP 20170721. Particulars: 10 µM.
The subject of experiment [5] is Trypanosoma cruzi. In words: Trypanosoma cruzi phosphomannomutase and mannose-1-phosphate guanylyltransferase assay. Particulars: 10 µM. Type of experiment: functional.
The target of experiment [6] is T2, Arginase-2, mitochondrial (Homo sapiens) (UniProt P78540).
T2 sequence (whole entry): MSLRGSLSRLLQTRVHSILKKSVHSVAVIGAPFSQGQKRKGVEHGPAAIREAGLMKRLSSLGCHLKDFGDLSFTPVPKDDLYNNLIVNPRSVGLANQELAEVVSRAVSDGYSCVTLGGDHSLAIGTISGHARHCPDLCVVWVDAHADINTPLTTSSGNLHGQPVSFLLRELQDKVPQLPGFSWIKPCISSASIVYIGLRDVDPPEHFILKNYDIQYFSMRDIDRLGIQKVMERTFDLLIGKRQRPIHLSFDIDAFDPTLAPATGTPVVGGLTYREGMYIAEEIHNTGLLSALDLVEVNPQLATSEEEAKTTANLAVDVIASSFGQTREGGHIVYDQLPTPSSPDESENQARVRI
In words: in vitro enzyme assay to detect the production of urea directly proportional to the activity of Arginase II. Note: in the data most compounds retested in dose-response had high values. Format: functional. The note with it: 33.3 µM.

In experiment [7] the target is T3, Proteasome subunit beta (Trypanosoma cruzi) (UniProt O96673).
T3 sequence (whole entry): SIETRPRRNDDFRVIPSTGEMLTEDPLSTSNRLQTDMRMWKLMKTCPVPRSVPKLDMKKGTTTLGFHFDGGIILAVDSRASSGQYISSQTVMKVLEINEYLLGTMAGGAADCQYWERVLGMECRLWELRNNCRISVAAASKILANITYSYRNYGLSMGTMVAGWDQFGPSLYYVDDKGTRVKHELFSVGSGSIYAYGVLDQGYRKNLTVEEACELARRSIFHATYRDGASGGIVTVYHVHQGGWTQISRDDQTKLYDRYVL
In words: Trypanosoma cruzi proteasome chymotrypsin-like activity (TcProtChymo) assay. Note: in the data most compounds retested in dose-response had high values. Format: functional. Particulars: 9.37 µM.

The species entered for experiment [8] is Homo sapiens. Put plainly: To identify inhibition of the IFN signalling (Jak-Stat) pathway via expression of an eGFP reporter gene under the control of an IFN-stimulated response element (ISRE) containing MxA promoter. Format: functional. The note with it: 30 µM.
For experiment [9], the target named is T4, Tyrosyl-tRNA synthetase, putative (Trypanosoma cruzi (strain CL Brener)) (UniProt Q4DSP6).
T4 sequence (whole entry): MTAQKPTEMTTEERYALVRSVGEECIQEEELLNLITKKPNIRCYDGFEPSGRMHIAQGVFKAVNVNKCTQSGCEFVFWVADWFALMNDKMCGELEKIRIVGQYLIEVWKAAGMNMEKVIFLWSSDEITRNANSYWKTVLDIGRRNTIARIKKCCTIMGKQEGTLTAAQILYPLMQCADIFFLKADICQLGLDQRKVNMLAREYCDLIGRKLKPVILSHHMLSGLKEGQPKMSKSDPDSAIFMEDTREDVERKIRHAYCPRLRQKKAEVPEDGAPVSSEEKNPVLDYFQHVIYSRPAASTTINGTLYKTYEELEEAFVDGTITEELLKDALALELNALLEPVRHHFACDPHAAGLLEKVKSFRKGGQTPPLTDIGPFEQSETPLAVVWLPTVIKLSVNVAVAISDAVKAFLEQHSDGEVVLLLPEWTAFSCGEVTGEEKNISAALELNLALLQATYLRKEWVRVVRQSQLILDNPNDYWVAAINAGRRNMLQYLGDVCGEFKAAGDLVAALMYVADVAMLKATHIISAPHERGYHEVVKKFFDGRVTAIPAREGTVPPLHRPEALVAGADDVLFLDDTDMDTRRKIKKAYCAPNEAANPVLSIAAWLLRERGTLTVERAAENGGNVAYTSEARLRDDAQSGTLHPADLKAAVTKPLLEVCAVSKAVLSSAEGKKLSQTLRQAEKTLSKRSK
In words: Trypanosoma cruzi tyrosyl tRNA synthetase (TcYRS) _High Tyrosine SOP. Note: in the data most compounds retested in dose-response had high values. Type of experiment: functional. The note with it: 30 µM.

Experiment [10] addresses T4, Tyrosyl-tRNA synthetase, putative (Trypanosoma cruzi (strain CL Brener)). In words: Trypanosoma cruzi tyrosyl tRNA synthetase (TcYRS) SOP. Type of experiment: functional. The note with it: 30 µM.
Experiment [11] deals with Chromo domain-containing protein 1 (Saccharomyces cerevisiae (strain ATCC 204508 / S288c) (Baker's yeast)) (UniProt P32657). Put plainly: ScCHD-1 Enzyme Inhibition Assay. Note: in the data most compounds retested in dose-response had high values. Format: functional. Particulars: 30 µM.
Chromo domain-containing protein 1 (Saccharomyces cerevisiae (strain ATCC 204508 / S288c) (Baker's yeast)), sequence (P32657 whole entry, the tested form may be a part): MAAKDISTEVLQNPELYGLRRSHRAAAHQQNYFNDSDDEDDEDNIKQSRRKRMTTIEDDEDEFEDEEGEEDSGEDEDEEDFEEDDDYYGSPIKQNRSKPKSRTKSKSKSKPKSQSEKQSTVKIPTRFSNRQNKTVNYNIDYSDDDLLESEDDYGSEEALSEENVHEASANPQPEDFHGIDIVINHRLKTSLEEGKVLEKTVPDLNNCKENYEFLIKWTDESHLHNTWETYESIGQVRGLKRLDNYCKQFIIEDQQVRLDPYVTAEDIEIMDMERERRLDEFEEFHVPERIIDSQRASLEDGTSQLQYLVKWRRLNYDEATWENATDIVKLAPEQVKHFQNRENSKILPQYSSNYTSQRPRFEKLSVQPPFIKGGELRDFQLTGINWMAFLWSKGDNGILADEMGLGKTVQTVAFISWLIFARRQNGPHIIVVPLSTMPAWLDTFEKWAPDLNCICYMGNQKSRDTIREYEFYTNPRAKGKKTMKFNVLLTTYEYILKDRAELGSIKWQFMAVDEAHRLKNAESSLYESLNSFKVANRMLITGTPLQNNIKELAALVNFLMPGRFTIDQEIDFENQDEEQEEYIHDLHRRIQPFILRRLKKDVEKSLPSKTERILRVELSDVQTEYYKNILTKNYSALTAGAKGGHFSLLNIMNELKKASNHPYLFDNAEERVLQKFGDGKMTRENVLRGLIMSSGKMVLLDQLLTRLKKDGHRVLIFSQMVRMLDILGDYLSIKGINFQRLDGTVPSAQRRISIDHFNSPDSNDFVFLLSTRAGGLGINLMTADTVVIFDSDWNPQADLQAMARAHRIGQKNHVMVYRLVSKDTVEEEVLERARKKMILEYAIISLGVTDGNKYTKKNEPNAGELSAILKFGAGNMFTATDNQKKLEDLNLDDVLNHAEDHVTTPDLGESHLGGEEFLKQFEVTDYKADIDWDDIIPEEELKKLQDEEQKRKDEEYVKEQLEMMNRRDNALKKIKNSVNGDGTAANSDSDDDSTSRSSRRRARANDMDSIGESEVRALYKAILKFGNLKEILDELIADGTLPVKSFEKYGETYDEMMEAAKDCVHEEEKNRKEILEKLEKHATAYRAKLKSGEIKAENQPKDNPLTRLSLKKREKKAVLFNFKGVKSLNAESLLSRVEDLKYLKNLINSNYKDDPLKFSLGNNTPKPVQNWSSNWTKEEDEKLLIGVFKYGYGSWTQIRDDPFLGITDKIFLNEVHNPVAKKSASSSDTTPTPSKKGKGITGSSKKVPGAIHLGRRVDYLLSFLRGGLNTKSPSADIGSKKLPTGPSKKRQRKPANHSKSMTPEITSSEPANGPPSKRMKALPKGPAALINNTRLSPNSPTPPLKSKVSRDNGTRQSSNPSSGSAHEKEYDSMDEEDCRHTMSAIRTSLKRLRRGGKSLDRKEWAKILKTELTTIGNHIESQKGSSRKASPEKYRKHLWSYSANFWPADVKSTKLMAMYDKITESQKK

Sialic acid-binding Ig-like lectin 9 (Homo sapiens), sequence (Q9Y336 whole entry): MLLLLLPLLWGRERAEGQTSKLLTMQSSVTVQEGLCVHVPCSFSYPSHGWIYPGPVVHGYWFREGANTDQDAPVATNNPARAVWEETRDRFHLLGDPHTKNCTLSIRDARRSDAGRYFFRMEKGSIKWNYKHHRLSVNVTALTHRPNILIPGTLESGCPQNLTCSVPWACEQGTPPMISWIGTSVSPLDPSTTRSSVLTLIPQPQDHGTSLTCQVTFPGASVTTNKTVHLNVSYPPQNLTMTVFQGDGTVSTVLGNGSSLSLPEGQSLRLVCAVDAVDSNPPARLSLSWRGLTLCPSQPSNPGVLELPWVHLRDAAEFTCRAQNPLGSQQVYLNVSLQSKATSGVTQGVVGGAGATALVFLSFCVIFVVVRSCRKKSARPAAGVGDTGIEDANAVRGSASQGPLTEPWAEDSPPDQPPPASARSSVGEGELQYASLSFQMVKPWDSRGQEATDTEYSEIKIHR
Protein translocase subunit SecA (Escherichia coli (strain K12)), sequence (P10408 whole entry): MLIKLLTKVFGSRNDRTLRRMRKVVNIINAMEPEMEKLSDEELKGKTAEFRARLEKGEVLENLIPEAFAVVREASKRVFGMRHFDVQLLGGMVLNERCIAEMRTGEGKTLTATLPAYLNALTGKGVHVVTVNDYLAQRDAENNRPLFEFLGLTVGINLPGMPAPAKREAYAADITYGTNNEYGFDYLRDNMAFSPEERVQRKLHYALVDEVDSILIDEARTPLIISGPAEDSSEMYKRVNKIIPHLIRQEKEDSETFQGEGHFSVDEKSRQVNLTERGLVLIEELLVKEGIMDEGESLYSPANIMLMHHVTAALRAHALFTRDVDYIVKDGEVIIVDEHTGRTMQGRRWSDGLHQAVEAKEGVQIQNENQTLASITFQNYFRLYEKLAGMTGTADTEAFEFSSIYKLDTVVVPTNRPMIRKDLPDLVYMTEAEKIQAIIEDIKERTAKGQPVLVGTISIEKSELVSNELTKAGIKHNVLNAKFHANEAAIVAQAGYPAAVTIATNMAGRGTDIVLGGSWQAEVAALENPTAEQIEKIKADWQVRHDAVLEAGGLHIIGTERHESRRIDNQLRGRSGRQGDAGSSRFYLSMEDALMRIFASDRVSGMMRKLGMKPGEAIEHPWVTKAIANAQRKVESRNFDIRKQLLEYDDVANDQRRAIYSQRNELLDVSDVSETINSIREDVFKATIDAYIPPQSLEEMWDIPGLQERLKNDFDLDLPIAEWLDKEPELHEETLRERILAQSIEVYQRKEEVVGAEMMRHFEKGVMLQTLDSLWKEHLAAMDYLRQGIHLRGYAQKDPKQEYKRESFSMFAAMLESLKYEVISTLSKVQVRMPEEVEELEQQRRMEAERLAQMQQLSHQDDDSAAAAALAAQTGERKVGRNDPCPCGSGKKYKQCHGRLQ

Turning to `CC(C)CN(C)c1ccc(C(=O)N2CCCC2c2cnn(C)c2)cn1` (stereo not drawn), the Percent Effect is -0.585% in experiment [1]; 5.26% in [2]; -6.48% in [3]; -6.28% in experiment [4]; 3.46% in experiment [5]; 1.44% in [6]. In addition, the Percent Effect is 8.71% in experiment [7]; 11.2% in [8]; 7.39% in experiment [9]; 23.5% in experiment [10]; -10.4% in experiment [11].
As to `CC(=O)N1CCCC1c1nnc2n1CCCCC2` (stereo not drawn), the Percent Effect in experiment [1] was -8.8%; in experiment [2] it was -32.4%; in experiment [3], 1.68%; in [4], -1.76%; in experiment [5], -0.195%; in [6] it was 5.42%. The Percent Effect was 6.85% in experiment [7]; 5.46% in [8]; 7.92% in experiment [9]; 13.4% in experiment [10]; -5.77% in experiment [11].
Turning to `CC(=O)NCC(=O)N1CC[C@H](OCC2CC2)[C@@H]1Cc1cccnc1`, the Percent Effect was -0.669% in experiment [1]; 5.33% in experiment [2]; -3.45% in [3]; 5.96% in [4]; -2.51% in [5]; -50% in [6]. In addition, the Percent Effect in [7] is 5.47%; in experiment [8] it was 1.5%; in experiment [9], 1.04%; in experiment [10] it was -47.5%; in experiment [11] it was -0.336%.
For `O=C(c1cccc2c1OCCO2)N1CCCC(n2ccnc2)C1` (stereo not drawn), the Percent Effect in [1] was -2.67%; in experiment [2], 5.26%; in [3] it was 2.73%; in [4], -0.188%; in experiment [5], -9.77%; in experiment [6], 3.45%. Besides, the Percent Effect in [7] is 2.17%; in experiment [8], 13.9%; in experiment [9], 3.43%; in experiment [10], 4.88%; in experiment [11], 3.23%.
Regarding `COCC1CC2(CCN(C(=O)c3cccn3C)CC2)CN1C(C)C` (stereo not drawn), the Percent Effect is -2.49% in experiment [1]; -13.5% in [2]; 4.17% in experiment [3]; -2.06% in [4]; 1.37% in experiment [5]; -1.67% in [6]. Besides, the Percent Effect in experiment [7] is 0.761%; in [8], -12.3%; in [9], 7.92%; in [10], 3.66%; in experiment [11], -4.39%.
On to `Cc1ccc(N2CC3(CCN(C(=O)c4ccoc4)C3)C2)nn1`, for which the Percent Effect in experiment [1] was -2.51%; in [2], 15.6%; in experiment [3] it was 2.65%; in experiment [4], 11.4%; in experiment [5], 3.64%; in experiment [6], -143%. In addition, the Percent Effect in experiment [7] is 9.48%; in experiment [8], 0.925%; in experiment [9] it was 5.38%; in experiment [10], 13.6%; in experiment [11], -5.33%.
With `Cc1cc(C)cc(C2(C(=O)NC(C)Cn3ccnc3)CC2)c1` (stereo not drawn), the Percent Effect in [1] was -2.27%; in experiment [2], 25.3%; in experiment [3] it was -10.3%; in experiment [4], 0.0554%; in experiment [5], 3.31%; in [6] it was -4.56%. Moreover, the Percent Effect in [7] was 14.3%; in experiment [8], -5.91%; in [9], 8.37%; in [10], 24.1%; in experiment [11], -10.8%.
In the case of `Cc1cccc(NC(=O)Cn2ncc(SCC(N)=O)c(Cl)c2=O)c1C`, the Percent Effect in experiment [1] is -3.9%; in experiment [2], 5.48%; in experiment [3], 4.95%; in [4] it was -15.5%; in experiment [5], -4.31%; in experiment [6], 3.18%. Moreover, the Percent Effect in [7] was 22.5%; in experiment [8], 17.6%; in experiment [9] it was 5.38%; in experiment [10], 5%; in experiment [11] it was 79.5%.
